# Most compounds without a hit are left out; they make up all but 5.7% or so of the library.
# ClpP mod – qHTS Assay for Activators of ClpP; ATP-dependent Clp protease proteolytic subunit (Bacillus subtilis (strain 168)), P80244; purified B. subtilis ClpP, FRET peptide cleavage, 20 min; Potency, µM (highest dose often 57.5 µM), inactives show at the top dose activity change, negative = active; hit rate 1.9% among 340,000; AID 651965, 2013; active means well fitted falling curve with a large enough effect; inconclusive means small, poorly fitted or top-dose-only effect; inactive means no such curve, though single readings can be large or run the other way; further: potency means the concentration at half of the fitted maximal effect; the source files actives as falling curves though it sought activators and does not explain the sign; nearly all actives have a fitted effect of over 65% in size
# Target sequence (P80244 whole entry, looked up): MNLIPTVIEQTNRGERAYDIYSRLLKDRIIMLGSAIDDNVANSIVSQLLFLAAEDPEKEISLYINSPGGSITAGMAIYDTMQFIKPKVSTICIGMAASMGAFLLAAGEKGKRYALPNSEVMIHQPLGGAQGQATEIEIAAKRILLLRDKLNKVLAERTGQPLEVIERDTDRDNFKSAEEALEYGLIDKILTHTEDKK
#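 FRET quenching reversal measured ClpP activation: 10 microg/mL B. subtilis ClpP at pH 8 with the FRET-FV decapeptide, read at 430 nm after 320 nm excitation. The 20-min minus 0-min signal was scaled between DMSO/no-enzyme wells and ADEP (5.8 microM final).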
# DRD3 agonist – activates the human D3 dopamine receptor. P35462. D3R DiscoveRx beta-arrestin cells, luminescence, 90 min. max activation, %. hit rate 0.58% among 410,000. AID 652048; in the data active means max activation above about 30%; further: 0% is about no effect
#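 Agonist-mode cell screen: cells plated at 1500/well and incubated overnight at 37 °C, then exposed to library compounds for 90 min at 37 °C. Detection reagent was added for 30–60 min at room temperature, and luminescence was read.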
# DRD3 antagonist – D3 dopamine receptor (human) antagonism | P35462 | D3R cells, DiscoveRx beta-arrestin luminescence, antagonist mode; stronger effect = lower value | max response, negative = inhibition, % | hit rate 2.5% among 360,000; in the data active means max response below about -50%; inconclusive means no clear call, values can overlap the other calls; further: on the % scale 0 is the no-effect control and ±100 the full control effect
#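 Cells expressing the human receptor were seeded at 1500 cells/well, incubated overnight at 37 degrees C in 5% CO2, then exposed to library compounds with dopamine controls for 90 minutes at 37 degrees C before luminescent detection.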
# GLP1R ag – activates the human GLP-1 receptor. hit rate 0.007% among 380,000. P43220. Potency, µM (titrated, usually from 45.6 µM), without a hit: at the highest dose activation, most hits filed as activators. AID 624172. HEK293 GLP-1R CRE-luciferase, luminescence, 4-6 h; cells express a hypersensitive GLP-1R form; further: potency means the concentration at half of the fitted maximal effect; % of control where 0% means no effect
# GLP-1R inv ag – GLP-1 receptor (human) inverse agonism; AID 624417; HEK293 GLP-1R CRE-luciferase, luminescence, 24 h; GLP-1R form is constitutively active; P43220; hit rate 1.6% among 410,000; Potency, µM (titrated, usually from 38.3 µM), for inactives: at the top dose activity change, negative = inhibition, usual class: inhibitors; further: potency means the concentration at half of the fitted maximal effect; on the % scale 0 is the no-effect control and ±100 the full control effect; nearly all actives have a fitted effect of over 55% in size
#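 Constitutively active GLP-1R drives a cAMP-responsive luciferase in stably transfected HEK293 cells; test compounds are added after overnight (12 h) attachment and left 24 hr, and signal loss in luminescence marks inhibition.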
# GLP1R cytotox – cytotoxic in the GLP-1 receptor inverse agonist counter-screen | HEK293 cAMP-luciferase reporter cells, luminescence, 24 h | Potency, µM (highest dose often 38.3 µM), inactives show at the highest dose activity change, negative = inhibition, actives largely listed as inhibitors | hit rate 0.13% among 410,000 | AID 624418;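 further: loss of luciferase light is scored as toxicity; potency means the concentration at half of the fitted maximal effect; on the % scale 0 is the no-effect control and ±100 the full control effect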
#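 Here, cytotoxicity is scored as loss of luminescence. The MLSMR collection was tested on cells seeded in medium containing 10% Nu serum, with a 24 hr compound exposure preceded by 12 hours of culture.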
# Starred values were filed as active, the others as inactive; ? = inconclusive; / = no result given. Unless noted, the call rests on the fitted dose curve; in most records, active means well fitted curve in the direction sought with a large enough effect; inconclusive means small, poorly fitted or top-dose-only effect, or another doubt; inactive means no such curve, though single readings can be large; an effect the other way counts as inactive or inconclusive.
SMILES,ClpP mod,DRD3 agonist,DRD3 antagonist,GLP1R ag,GLP-1R inv ag,GLP1R cytotox
Cc1cc(C)cc(NC(=O)CN2C(=O)CCc3cc(S(=O)(=O)N4CCCCC4)ccc32)c1,-6.5%,-7.3,/,/,?,4.2%
Cc1ccc(C)c(NC(=O)C(Cc2ccccc2)n2cccc2)c1 (centres undefined),1.0%,-2.3,/,/,10µM*,-8.1%
CSc1ccccc1NC(=O)C1(C)CCN1C(=O)Cc1ccc(-c2ccccc2)cc1 (centres undefined),-2.0%,10.5,58.1,15.8%,?,6.3%
CC1CCC2(CC1)NC(=O)N(CC(=O)Nc1ccc(N3CCCCC3)cc1)C2=O (centres undefined),1.3%,0.5,40.2,6.8%,-15.3%,-2.7%
O=C1CCCc2cc(S(=O)(=O)NCC3CCC(C(=O)NCc4ccccc4Cl)CC3)ccc2N1 (centres undefined),-3.0%,2.5,/,/,3.4%,2.4%
Cc1ccc(NC(=O)c2ccc(Cl)c(NC(=O)c3cccs3)c2)cc1,1.8%,2.8,7.3,17.4%,10µM*,-17.2%
COc1ccc(CCN(C)C(=O)CSc2nnc(C3CC3)n2N)cc1OC,25.1µM*,-10.0,2.0,8.4%,41.8%,-1.3%
CC(=O)NCC1CCCN(Cc2cn(-c3ccccc3F)nc2-c2cc(C)sc2C)C1 (centres undefined),1.6%,-18.8,-24.3,-0.5%,?,-10.1%
COC(=O)c1ccc(-c2nc3ccc(C)cc3o2)cc1,3.55µM*,-1.0,-9.5,-4.1%,0.1%,-24.0%
CN=C(Nc1ccc(Br)cc1)SC1CC(=O)N(c2ccc(OC)cc2)C1=O (centres undefined),/,-10.8,-12.3,12.4%,11.2µM*,9.0%
O=C(O)C1CCCC1,-25.6%,/,/,/,/,/
CCCCCCn1c(SCC#N)nc2ccccc2c1=O,-0.1%,/,/,/,/,/
CCOc1ccc(-c2nc(S(=O)(=O)c3ccccc3)c(NC)o2)cc1,75.6%,7.5,5.9,-5.0%,13.4%,1.6%
COc1ccc(OC)c(NC(=O)CC2SC(=Nc3ccc(F)cc3)N(CCC3=CCCCC3)C2=O)c1 (centres undefined),-0.6%,2.0,4.2,9.6%,4.47µM*,-7.8%
COc1ccc(CNC(=O)c2cccc(C)c2[N+](=O)[O-])cc1,-1.5%,2.2,0.0,0.2%,5.2%,14.5%
CCOC(=O)[C@]12CCC=C1N(CCC1=CCCCC1)C(=O)[C@H](CC(=O)NCCc1ccccc1OC)C2,-0.2%,0.3,24.0,7.3%,-7.9%,6.7%
CC1(C)Cc2nc3oc4c(=O)n(CC(=O)Nc5ccccc5)cnc4c3cc2CO1,/,-1.0,5.4,8.7%,-16.3%,-12.7%

# Assay outcomes as filed in PubChem BioAssay.
